Screening results: PubChem, National Center for Advancing Translational Sciences (NCATS)
The list is not random: actives were taken first. Their share in the collection is about 8%.
KB-3-1 tox – kills parental KB-3-1 adenocarcinoma cells | 400,000 tested, 1.4% active | Potency, µM (series often up to 46.1 µM), actives largely listed as cytotoxic | KB-3-1 viability, CellTiter-Glo ATP luminescence, 72 h | AID 1347075; also: % is scaled to controls: 0 for no effect and ±100 for the full control effect; nearly all actives have a fitted effect of over 60% in size
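KB-3-1 cells, DMEM (no phenol red) + 10% FBS; compound by pin transfer, 72 h, 37 °C. Readout: CellTiter-Glo luminescence after 10 min. Data normalized, curve-fitted.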
HT1080-NT tox – kills 2HG-producing HT-1080-NT fibrosarcoma cells. HT-1080-NT fibrosarcoma viability, CellTiter-Glo ATP luminescence, 48 h. 360,000 tested, 1.6% active. Potency, µM (highest dose often 46.1 µM), for inactives: at the top dose activity, negative = less viability, usual class: cytotoxic;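 also: NT is the 2HG producing partner of a matched IDH1 knockdown line; 0% = DMSO-treated cells and -100% = media-only wells without cells; nearly all actives have a fitted effect of over 55% in size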
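Fibrosarcoma NT cells, 750 per well in 5% FBS RPMI, were exposed to compound for 48 hours. Viability: CellTiter-Glo luminescence.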
MCF10A rerep – inducers of DNA re-replication in MCF 10A breast cells; MCF 10A DNA re-replication, Hoechst nuclear intensity, 48 h; 350,000 tested, 2.9% active; AID 624296; Potency, µM (highest dose often 46.1 µM), without a hit: at the top dose activity, positive = re-replication, usual class: activators; also: % of control where 0% means no effect; nearly all actives have a fitted effect of over 50% in size
SW480 rerep – inducers of DNA re-replication in SW480 colon cancer cells. Potency, µM (top dose mostly 46.1 µM), inactives show at the highest dose re-replication activation, usual class: activators. 340,000 tested, 1.8% active. SW480 DNA re-replication, Hoechst DNA content imaging, 48 h; also: % of control where 0% means no effect; nearly all actives have a fitted effect of over 55% in size
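DNA re-replication was detected as more nuclei of elevated Hoechst intensity after 48 hr exposure to compound (23 nL pinned per well of 250 cells).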
HT1080 IDH1KD tx – kills HT-1080 cells with IDH1 knockdown. HT-1080 IDH1 knockdown viability, ATP luminescence, 48 h. Potency, µM (highest dose often 46.1 µM), for the others: at the top dose activity, negative = toxicity, hits mostly cytotoxic. 360,000 tested, 2% active;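 also: 0% = DMSO wells and -100% = cell-free medium wells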
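Assay cells: HT-1080 with IDH1 knockdown, 750 per well, RPMI/5% FBS. Exposure: 48 h at 37 °C following 2 h pre-incubation. Read: CellTiter-Glo luminescence; fitted concentration-response, curve class assigned.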
KB-V1 MDR tox – kills drug-selected multidrug resistant KB-V1 cells; KB-V1 MDR cells viability, CellTiter-Glo, 72 h; Potency, µM (highest dose often 46.1 µM), usual class: cytotoxic; 400,000 tested, 3.4% active; AID 1347076; also: % is scaled to controls: 0 for no effect and ±100 for the full control effect; nearly all actives have a fitted effect of over 60% in size
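Cytotoxicity toward P-gp-expressing KB-V1 cells was determined as loss of CellTiter-Glo luminescence after 72 h at 37 degrees C. Compounds were tested in quantitative HTS format across a concentration range, with curves fitted to normalized data.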
An asterisk follows results filed as active; i = inactive; ? = inconclusive; · = not tested or not shown. Calls follow the shape of the dose curve; as a rule, active = well fitted curve in the direction sought with a large enough effect; inconclusive = small, poorly fitted or top-dose-only effect, or another doubt; inactive = no such curve, though single readings can be large; an effect the other way counts as inactive or inconclusive. Potency is read from the fitted curve at half-maximal effect.

SMILES	KB-3-1 tox	HT1080-NT tox	MCF10A rerep	SW480 rerep	HT1080 IDH1KD tx	KB-V1 MDR tox
Cc1cc(C)n(-c2nc3ccccc3c(=O)n2OCC(=O)N(C)C)n1	i	-4%	-3%	-1%	-5%	i
O=C(N/N=C/c1ccc(F)cc1)c1cc(-c2ccccn2)nc2ccccc12	i	-2%	?	-1%	-8%	i
O=S(=O)(c1ccccc1)c1nc(Nc2ccccc2N2CCOCC2)sc1Cl	i	?	3%	1%	-25%	21µM*
N#Cc1ccc(-c2csc(NNC(=O)c3ccc(Br)cc3)n2)cc1	i	8.2µM*	?	5.2µM*	5.2µM*	i
Cc1ccccc1CNC(=O)C(=O)NCC(c1ccc2c(c1)OCO2)N1CCOCC1 (stereo not given)	i	·	·	·	·	i
CCc1nc(SCC(=O)Nc2cccc3ccccc23)[nH]c(=O)c1C	i	18%	3%	-3%	10%	i
CC(=O)C1=C(O)C(=O)N(c2ccc(Br)cn2)C1c1ccc(Br)cc1 (stereo not given)	3.7µM*	?	?	?	?	?
O=C(CN1CCCN(S(=O)(=O)c2ccc(Br)s2)CC1)Nc1ccc(Cl)cc1	?	?	?	?	18µM*	i
CC(C)[C@H]1c2ccc(F)cc2CC[C@@]1(CCN(C)CCCc1nc2ccccc2[nH]1)OC(=O)C1CC1	?	·	·	·	·	21µM*
CCOc1cccc(Nc2ccc([N+](=O)[O-])cn2)c1	i	-12%	-1%	-1%	-8%	?
CC(N)c1csc(Nc2nncc3ccccc23)n1 (stereo not given)	i	?	·	·	18µM*	i
COc1ccccc1CNC(=O)Cn1c(-c2cccs2)cc2cc(F)ccc21	i	·	·	·	·	i
Cc1ccc(S(=O)(=O)Nc2ccccc2N2CCCCC2)cc1	?	?	16µM*	?	?	?
Cc1ccc2c(c1)c1c(c(=O)n(-c3ccccc3)c(=O)n1Cc1ccccc1C)n2C	i	·	·	·	·	i
CCOc1cc(CNc2ccc(S(N)(=O)=O)cc2)cc(Cl)c1OC	i	-1%	4%	?	-14%	i
COc1cc([N+](=O)[O-])cc(/C=N/NC(=O)Cn2nccc2C)c1O	?	?	18µM*	16µM*	?	?
O=C(CN1c2cccc3cccc(c23)S1(=O)=O)Nc1cccc(S(=O)(=O)N2CCOCC2)c1	i	9%	2%	-4%	14%	18µM*
COc1cccc(CNC(=O)C2CCN(c3nc4ccc(Cl)cc4[nH]3)CC2)c1	i	·	·	·	·	i
Cc1cccc(Cn2c(=O)n(-c3ccc(Cl)c(Cl)c3)c(=O)c3c(C)c(C)sc32)c1	i	·	·	·	·	i
Cc1ccc(-c2cn(-c3ccccc3)c(SCC(=O)NC3CCS(=O)(=O)C3)n2)cc1C (stereo not given)	i	3%	15%	2%	3%	3.7µM*
O=C(Nc1ccc(Cl)c(Cl)c1)N[C@@H]1CC[C@@H](CCn2cc(C3CCCCC3)nn2)O[C@@H]1CO	?	21µM*	·	·	23µM*	i
O=C(N=Nc1c(O)[nH]c2ccc(Br)cc12)c1cc(-c2cccs2)nc2ccccc12	?	?	?	0%	13µM*	?
CC(C)(C)c1ccc(C(=O)NCCCN2CCN(CCCNC(=O)c3ccc(C(C)(C)C)cc3)CC2)cc1	?	18µM*	16µM*	?	?	18µM*
CCN(CC)CCNC(=O)c1ccc(NC(=O)Cc2ccc(OC)c(S(=O)(=O)N3CCOCC3)c2)cc1	i	0%	-8%	-5%	5%	i
Cc1ccccc1C(=O)Nc1cccc(NC(=O)Cn2cnc3c(=O)n(C)c(=O)n(C)c32)c1	i	?	0%	16%	11µM*	i
COc1ccc(O)c(/C=N/Nc2nc(Nc3ccccc3)nc(-n3nc(C)cc3C)n2)c1	15µM*	?	?	?	16µM*	?
Cc1cnc(C(=O)OCC(=O)N2C(C)CCCC2C)cn1 (stereo not given)	i	-4%	-2%	-6%	-7%	i
CCCCN(C)S(=O)(=O)c1ccc(C(=O)N(CCN(C)C)c2nc3ccc(C)cc3s2)cc1	i	-7%	7%	10%	-6%	i
Cc1ccccc1OCCNc1cc(N2CCN(CCO)CC2)ccc1[N+](=O)[O-]	i	?	18%	0%	15µM*	?
